Test results from the supplement of paper PMC12645437, “Orthogonal IMiD-Degron Pairs Induce Selective Protein Degradation in Cells” (ACS Chemical Biology, 2025).
Over roughly 8,300 sequences, “log2 fold change of degron read counts, EGFP-low vs EGFP+ sorted cells (limma voom), compound-induced degradation” has its median near -1.1; the highest 2% begin near 3.2. The entries come from a sample that favours the highest values as a whole.

T1: CRBN, Q96SW2
T1 chain: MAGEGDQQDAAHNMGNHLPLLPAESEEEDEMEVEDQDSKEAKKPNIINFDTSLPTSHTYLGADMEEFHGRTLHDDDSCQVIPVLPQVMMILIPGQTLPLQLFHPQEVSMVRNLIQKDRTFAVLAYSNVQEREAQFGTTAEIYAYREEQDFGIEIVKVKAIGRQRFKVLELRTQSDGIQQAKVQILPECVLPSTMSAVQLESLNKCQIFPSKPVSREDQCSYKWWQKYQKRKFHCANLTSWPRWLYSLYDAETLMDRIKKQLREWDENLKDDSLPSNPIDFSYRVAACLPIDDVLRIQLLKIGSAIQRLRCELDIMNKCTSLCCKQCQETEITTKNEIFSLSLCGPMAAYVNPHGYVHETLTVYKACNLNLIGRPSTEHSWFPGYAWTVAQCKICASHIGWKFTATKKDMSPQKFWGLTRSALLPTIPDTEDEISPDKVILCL


Molecular target: T1, CRBN, Q96SW2
Experiment: log2 fold change of degron read counts, EGFP-low vs EGFP+ sorted cells (limma voom), compound-induced degradation; higher = more compound-induced degradation of the degron-EGFP fusion; degrons are variants of IKZF1/3 zinc finger 2; compound dose not given here
Settings: Jurkat, 18 h
[1] = compound: compound 19 (5-tert-butyl-thalidomide)
[2] = compound: compound 22 (5-morpholino-thalidomide)
[3] = compound: compound 33 (diphenyl IMiD analogue)
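Note: pooled lentiviral library of zinc finger degron-EGFP fusions in mCherry-positive Jurkat cells, FACS-sorted after compound exposure, with degron abundance counted by next-generation sequencing.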

| Sequence | log2 fold change of degron read counts [1] | log2 fold change of degron read counts [2] | log2 fold change of degron read counts [3] | log2 fold change of degron read counts (compound: thalidomide) |
| --- | --- | --- | --- | --- |
| FKCNVCGANFTQKGNLLRHIKL [46F_47K_49N_50V_52G_53A_54N_55F_67L_, Q9UKT9] | -2.45 | -2.95 | -3.12 | -2.19 |
| FICNICGAYFTQKGNLLRHIKL [46F_47I_49N_50I_52G_53A_54Y_55F_67L_, Q9UKT9] | -1.5 | 0.102 | 1.22 | 0.967 |
| FLCNVCGALFTQKGNLLRHIKL [46F_47L_49N_50V_52G_53A_54L_55F_67L_, Q9UKT9] | -2.4 | -1.93 | -0.86 | -0.854 |
| FCCEICGHNFTQKGNLLRHIKL [46F_47C_49E_50I_52G_53H_54N_55F_67L_, Q9UKT9] | -3.4 | -2.63 | -3.12 | -2.76 |
| FQCDQCGANFTQKGNLLRHIKL [46F_47Q_49D_50Q_52G_53A_54N_55F_67L_, Q9UKT9] | -2.74 | -1.96 | -2.34 | -0.263 |
| FQCNICGAIFTQKGNLLRHIKL [46F_47Q_49N_50I_52G_53A_54I_55F_67L_, Q9UKT9] | -0.972 | 2.07 | 2.21 | 3.81 |
| FYCNICGAIFTQKGNLLRHIKL [46F_47Y_49N_50I_52G_53A_54I_55F_67L_, Q9UKT9] | 0.725 | 1.63 | 0.601 | -0.748 |
| FHCNICGAIFTQKGNLLRHIKL [46F_47H_49N_50I_52G_53A_54I_55F_67L_, Q9UKT9] | -0.569 | 0.345 | -0.0029 | -0.75 |
| FTCPICGRYFTQKGNLLRHIKL [46F_47T_49P_50I_52G_53R_54Y_55F_67L_, Q9UKT9] | -0.651 | -0.614 | 0.487 | 0.782 |
| LACNQCGFLCTQKGNLLRHIKL [46L_47A_49N_50Q_52G_53F_54L_55C_67L_, Q9UKT9] | -1.52 | -2.34 | -2.08 | -1.99 |
| LACEICGFKCTQKGNLLRHIKL [46L_47A_49E_50I_52G_53F_54K_55C_67L_, Q9UKT9] | 3.4 | 1.5 | -1.07 | 0.917 |
| LDCEICGFKCTQKGNLLRHIKL [46L_47D_49E_50I_52G_53F_54K_55C_67L_, Q9UKT9] | -0.859 | -1.7 | -1.79 | -0.369 |
| LICEICGFKCTQKGNLLRHIKL [46L_47I_49E_50I_52G_53F_54K_55C_67L_, Q9UKT9] | 0.236 | 1.62 | 0.617 | 2.72 |
| LSCEICGFKCTQKGNLLRHIKL [46L_47S_49E_50I_52G_53F_54K_55C_67L_, Q9UKT9] | 2.27 | 1.7 | -0.728 | 1.09 |
| LECEICGFKCTQKGNLLRHIKL [46L_47E_49E_50I_52G_53F_54K_55C_67L_, Q9UKT9] | -0.0668 | -1.67 | -0.528 | 2.53 |
| LWCEICGFKCTQKGNLLRHIKL [46L_47W_49E_50I_52G_53F_54K_55C_67L_, Q9UKT9] | 3.29 | 3.25 | 1.64 | 1.24 |
| LTCEICGFKCTQKGNLLRHIKL [46L_47T_49E_50I_52G_53F_54K_55C_67L_, Q9UKT9] | 0.899 | 1.56 | -0.216 | 2.39 |
| LLCEICGFKCTQKGNLLRHIKL [46L_47L_49E_50I_52G_53F_54K_55C_67L_, Q9UKT9] | 0.0968 | -1.51 | -0.463 | 1.96 |
| LCCEICGFKCTQKGNLLRHIKL [46L_47C_49E_50I_52G_53F_54K_55C_67L_, Q9UKT9] | 2 | 1.83 | -0.183 | 2.48 |
| LYCEICGFKCTQKGNLLRHIKL [46L_47Y_49E_50I_52G_53F_54K_55C_67L_, Q9UKT9] | 3.6 | 3.16 | 1.42 | 1.42 |
| LFCEICGFKCTQKGNLLRHIKL [46L_47F_49E_50I_52G_53F_54K_55C_67L_, Q9UKT9] | 3.22 | 3.15 | 0.657 | 1.64 |
| LQCEICGFKCTQKGNLLRHIKL [46L_47Q_49E_50I_52G_53F_54K_55C_67L_, Q9UKT9] | 0.755 | 1.87 | 0.3 | 3.27 |
| FLCPVCGAHFTQKGNLLRHIKL [46F_47L_49P_50V_52G_53A_54H_55F_67L_, Q9UKT9] | -0.298 | -0.793 | 1.34 | 0.943 |
| LVCEICGFPCTQKGNLLRHIKL [46L_47V_49E_50I_52G_53F_54P_55C_67L_, Q9UKT9] | -1.74 | -0.966 | -1.5 | -0.424 |
| FVCPICGRIFTQKGNLLRHIKL [46F_47V_49P_50I_52G_53R_54I_55F_67L_, Q9UKT9] | -1.17 | -0.629 | 1.04 | 1.32 |
| FQCPICGHTFTQKGNLLRHIKL [46F_47Q_49P_50I_52G_53H_54T_55F_67L_, Q9UKT9] | -2.53 | -2.01 | -1.64 | 0.116 |
| FRCEVCGANFTQKGNLLRHIKL [46F_47R_49E_50V_52G_53A_54N_55F_67L_, Q9UKT9] | -1.19 | -1.18 | 1.07 | 0.852 |
| FHCPVCGADFTQKGNLLRHIKL [46F_47H_49P_50V_52G_53A_54D_55F_67L_, Q9UKT9] | -0.685 | -1.25 | 0.492 | -1.46 |
